# Data from PubChem BioAssay AID1159580 (chemical genetic matrix, 2015).
# The campaign covered roughly 5,500 compounds. About 2,000 (36%) were called active. Roughly 18% stayed inconclusive and do not appear here. This is one part of the list. Unmarked numbers belong to inactive results. Cut-off read from the data, not from the text of the source: active = normalized growth mostly below about 0.91 (no sharp cut-off); inconclusive = no clear call, values can overlap the other calls; inactive = mostly above about 0.92.
# Assay: chemical genetic growth profiling, strain panel (AID 1159580);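 note: tested at 20 µM; growth read once vehicle control cultures reached saturation at 30 °C; 1 = growth at the plate median or of vehicle wells; lower values mean less growth of the strain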
# Settings: S. cerevisiae deletion strains, growth OD
# [1] = locus YAL021C, strain ccr4, active compounds read low
# [2] = locus YAL026C, strain drs2, active compounds read low
# [3] = locus YAL030W, strain snc1, active compounds read low
# [4] = locus YBL061C, strain skt5, active compounds read low
# [5] = locus YBR009C, strain hhf1, active compounds read low
# [6] = locus YBR023C, strain chs3, active compounds read low
# [7] = locus YBR171W, strain sec66, active compounds read low
# [8] = locus YBR231C, strain swc5, active compounds read low
# [9] = locus YBR279W, strain paf1, active compounds read low
# [10] = locus YCL011C, strain gbp2, active compounds read low
# [11] = locus YCL016C, strain dcc1, active compounds read low
# [12] = locus YCL061C, strain MRC1, active compounds read low
# [13] = locus YCL069W, strain vba3, active compounds read low
# [14] = locus YCR088W, strain abp1, active compounds read low
# [15] = locus YDL005C, strain med2, active compounds read low
# [16] = locus YDL040C, strain nat1, active compounds read low
# [17] = locus YDR001C, strain nth1, active compounds read low
# [18] = locus YDR069C, strain doa4, active compounds read low
# [19] = locus YDR137W, strain rgp1, active compounds read low
# [20] = locus YDR159W, strain sac3, active compounds read low
# [21] = locus YDR297W, strain sur2, active compounds read low
# [22] = locus YDR334W, strain swr1, active compounds read low
# [23] = locus YDR335W, strain msn5, active compounds read low
# [24] = locus YDR392W, strain spt3, active compounds read low
# [25] = locus YEL003W, strain gim4, active compounds read low
# [26] = locus YEL037C, strain rad23, active compounds read low
# [27] = locus YEL061C, strain CIN8 (second series), active compounds read low
# [28] = locus YER015W, strain faa2, active compounds read low
# [29] = locus YER016W, strain bim1, active compounds read low
# [30] = locus YER111C, strain swi4, active compounds read low
# [31] = locus YER155C, strain BEM2 (second series), active compounds read low
# [32] = locus YFR010W, strain ubp6, active compounds read low
# [33] = locus YGL167C, strain pmr1, active compounds read low
# [34] = locus YGL173C, strain kem1, active compounds read low
# [35] = locus YGL227W, strain vid30, active compounds read low
# [36] = locus YGL240W, strain doc1, active compounds read low
# [37] = locus YGL253W, strain hxk2, active compounds read low
# [38] = locus YHR013C, strain ard1, active compounds read low
# [39] = locus YHR027C, strain rpn1, active compounds read low
# [40] = locus YHR030C, strain SLT2, active compounds read low
# [41] = locus YHR079C, strain IRE1, active compounds read low
# [42] = locus YHR142W, strain chs7, active compounds read low
# [43] = locus YJL092W, strain hpr5, active compounds read low
# [44] = locus YJL095W, strain BCK1 (second series), active compounds read low
# [45] = locus YJL095W, strain BCK1, active compounds read low
# [46] = locus YJL115W, strain asf1, active compounds read low
# [47] = locus YJL129C, strain trk1, active compounds read low
# [48] = locus YJL154C, strain vps35, active compounds read low
# [49] = locus YJL164C, strain tpk1, active compounds read low
# [50] = locus YJL166W, strain qcr8, active compounds read low
# [51] = locus YJL187C, strain SWE1, active compounds read low
# [52] = locus YJR066W, strain TOR1, active compounds read low
# [53] = locus YKL160W, strain elf1, active compounds read low
# [54] = locus YKR026C, strain gcn3, active compounds read low
# [55] = locus YKR091W, strain srl3, active compounds read low
# [56] = locus YLL001W, strain dnm1, active compounds read low
# [57] = locus YLL026W, active compounds read low
# [58] = locus YLL041C, strain sdh2, active compounds read low
# [59] = locus YLR027C, strain aat2, active compounds read low
# [60] = locus YLR113W, strain HOG1, active compounds read low
# [61] = locus YLR221C, strain rsa3, active compounds read low
# [62] = locus YLR258W, strain gsy2, active compounds read low
# [63] = locus YLR262C, strain YPT6 (second series), active compounds read low
# [64] = locus YLR320W, strain mms22, active compounds read low
# [65] = locus YLR342W, strain FKS1, active compounds read low
# [66] = locus YLR357W, strain rsc2, active compounds read low
# [67] = locus YLR370C, strain arc18, active compounds read low
# [68] = locus YLR384C, strain iki3, active compounds read low
# [69] = locus YML120C, strain ndi1, active compounds read low
# [70] = locus YMR058W, strain fet3, active compounds read low
# [71] = locus YMR125W, strain sto1, active compounds read low
# [72] = locus YMR129W, active compounds read low
# [73] = locus YMR205C, strain PFK2, active compounds read low
# [74] = locus YMR231W, strain pep5, active compounds read low
# [75] = locus YNL071W, strain lat1, active compounds read low
# [76] = locus YNL183C, strain NPR1, active compounds read low
# [77] = locus YNL209W, strain ssb2, active compounds read low
# [78] = locus YNL248C, strain rpa49, active compounds read low
# [79] = locus YNL322C, strain KRE1 (second series), active compounds read low
# [80] = locus YNR049C, strain mso1, active compounds read low
# [81] = locus YOR001W, strain rrp6, active compounds read low
# [82] = locus YOR070C, strain gyp1, active compounds read low
# [83] = locus YOR080W, strain dia2, active compounds read low
# [84] = locus YOR083W, strain WHI5, active compounds read low
# [85] = locus YOR106W, strain vam3, active compounds read low
# [86] = locus YOR231W, strain MKK1, active compounds read low
# [87] = locus YOR265W, strain rbl2, active compounds read low
# [88] = locus YOR270C, strain vph1, active compounds read low
# [89] = locus YOR290C, strain snf2, active compounds read low
# [90] = locus YPL051W, strain arl3, active compounds read low
# [91] = locus YPL078C, strain atp4, active compounds read low
# [92] = locus YPL106C, strain sse1, active compounds read low
# [93] = locus YPL240C, strain hsp82, active compounds read low
# [94] = locus YPL256C, strain CLN2, active compounds read low
compound,measurement,setting,value
COc1ccc(-c2oc3cc(OC)c(OC)c(OC)c3c(=O)c2OC)cc1,normalized growth,[1],0.993
same,normalized growth,[2],0.881 (active)
same,normalized growth,[3],0.979
same,normalized growth,[4],0.911 (active)
same,normalized growth,[5],0.899 (active)
same,normalized growth,[6],0.919
same,normalized growth,[7],0.978
same,normalized growth,[8],0.93
same,normalized growth,[9],0.982
same,normalized growth,[10],0.955
same,normalized growth,[11],0.948
same,normalized growth,[12],0.964
same,normalized growth,[13],0.993
same,normalized growth,[14],0.991
same,normalized growth,[15],0.982
same,normalized growth,[16],0.984
same,normalized growth,[17],0.982
same,normalized growth,[18],0.987
same,normalized growth,[19],0.797 (active)
same,normalized growth,[20],0.982
same,normalized growth,"locus YDR195W, strain ref2",1.04
same,normalized growth,[21],0.976
same,normalized growth,[22],0.98
same,normalized growth,[23],0.985
same,normalized growth,[24],0.421 (active)
same,normalized growth,[25],0.977
same,normalized growth,[26],0.982
same,normalized growth,[27],0.98
same,normalized growth,[28],0.981
same,normalized growth,[29],0.988
same,normalized growth,[30],0.983
same,normalized growth,[31],0.84 (active)
same,normalized growth,[32],0.981
same,normalized growth,[33],0.976
same,normalized growth,[34],0.97
same,normalized growth,[35],0.987
same,normalized growth,[36],0.959
same,normalized growth,[37],0.89 (active)
same,normalized growth,[38],0.87
same,normalized growth,[39],0.983
same,normalized growth,[40],1.02
same,normalized growth,[41],1.02
same,normalized growth,[42],0.718 (active)
same,normalized growth,[43],0.984
same,normalized growth,[44],0.972
same,normalized growth,[45],0.959
same,normalized growth,[46],0.997
same,normalized growth,[47],0.907
same,normalized growth,[48],0.994
same,normalized growth,[49],0.928
same,normalized growth,[50],0.934
same,normalized growth,[51],0.98
same,normalized growth,[52],0.967
same,normalized growth,[53],0.945
same,normalized growth,[54],0.978
same,normalized growth,[55],0.99
same,normalized growth,[56],0.953
same,normalized growth,[57],0.983
same,normalized growth,[58],0.985
same,normalized growth,[59],0.96
same,normalized growth,[60],0.887
same,normalized growth,[61],0.907 (active)
same,normalized growth,[62],0.967
same,normalized growth,[63],0.795 (active)
same,normalized growth,[64],0.815 (active)
same,normalized growth,[65],0.989
same,normalized growth,[66],0.896
same,normalized growth,[67],0.969
same,normalized growth,[68],0.974
same,normalized growth,[69],0.966
same,normalized growth,[70],0.959
same,normalized growth,[71],0.96
same,normalized growth,[72],0.992
same,normalized growth,[73],0.926
same,normalized growth,[74],1
same,normalized growth,[75],0.734 (active)
same,normalized growth,[76],0.928
same,normalized growth,[77],0.989
same,normalized growth,[78],0.984
same,normalized growth,[79],0.98
same,normalized growth,[80],0.991
same,normalized growth,[81],0.978
same,normalized growth,[82],0.978
same,normalized growth,[83],0.991
same,normalized growth,[84],0.915
same,normalized growth,[85],0.942
same,normalized growth,[86],1.02
same,normalized growth,[87],0.968
same,normalized growth,[88],0.785
same,normalized growth,[89],0.88
same,normalized growth,[90],0.927
same,normalized growth,[91],0.93
same,normalized growth,[92],0.944
same,normalized growth,[93],0.969
same,normalized growth,[94],1.04
COc1ccc(-c2oc3cc(OC)c(OC)c(OC)c3c(=O)c2OC)cc1OC,normalized growth,[1],0.98
same,normalized growth,[2],0.957
same,normalized growth,[3],0.979
same,normalized growth,[4],0.998
same,normalized growth,[5],0.966
same,normalized growth,[6],0.986
same,normalized growth,[7],0.972
same,normalized growth,[8],0.968
same,normalized growth,[9],0.983
same,normalized growth,[10],0.972
same,normalized growth,[11],1
same,normalized growth,[12],0.993
same,normalized growth,[13],0.977
same,normalized growth,[14],0.976
same,normalized growth,[15],0.981
same,normalized growth,[16],0.982
same,normalized growth,[17],0.978
same,normalized growth,[18],0.972
same,normalized growth,[19],0.966
same,normalized growth,[20],0.966
same,normalized growth,"locus YDR195W, strain ref2",0.982
same,normalized growth,[21],0.984
same,normalized growth,[22],0.97
same,normalized growth,[23],0.982
same,normalized growth,[24],0.767
same,normalized growth,[25],0.973
same,normalized growth,[26],0.956
same,normalized growth,[27],0.971
same,normalized growth,[28],0.99
same,normalized growth,[29],0.986
same,normalized growth,[30],0.976
same,normalized growth,[31],0.932
same,normalized growth,[32],0.96
same,normalized growth,[33],0.983
same,normalized growth,[34],0.996
same,normalized growth,[35],0.976
same,normalized growth,[36],0.973
same,normalized growth,[37],0.92
same,normalized growth,[38],0.956
same,normalized growth,[39],1
same,normalized growth,[40],1.03
same,normalized growth,[41],1.01
same,normalized growth,[42],0.933
same,normalized growth,[43],0.966
same,normalized growth,[44],0.987
same,normalized growth,[45],0.972
same,normalized growth,[46],0.986
same,normalized growth,[47],0.979
same,normalized growth,[48],0.974
same,normalized growth,[49],0.974
same,normalized growth,[50],0.978
same,normalized growth,[51],0.981
same,normalized growth,[52],1
same,normalized growth,[53],0.998
same,normalized growth,[54],0.976
same,normalized growth,[55],0.985
same,normalized growth,[56],1
same,normalized growth,[57],0.989
same,normalized growth,[58],0.977
same,normalized growth,[59],0.986
same,normalized growth,[60],0.902
same,normalized growth,[61],1.01
same,normalized growth,[62],0.994
same,normalized growth,[63],0.95
same,normalized growth,[64],0.99
same,normalized growth,[65],0.959
same,normalized growth,[66],0.96
same,normalized growth,[67],0.986
same,normalized growth,[68],0.996
same,normalized growth,[69],0.97
same,normalized growth,[70],0.971
same,normalized growth,[71],0.964
same,normalized growth,[72],0.976
same,normalized growth,[73],0.997
same,normalized growth,[74],0.992
same,normalized growth,[75],0.969
same,normalized growth,[76],0.956
same,normalized growth,[77],0.993
same,normalized growth,[78],0.967
same,normalized growth,[79],0.989
same,normalized growth,[80],0.982
same,normalized growth,[81],0.938
same,normalized growth,[82],0.983
same,normalized growth,[83],0.987
same,normalized growth,[84],0.998
same,normalized growth,[85],0.991
same,normalized growth,[86],1.02
same,normalized growth,[87],0.987
same,normalized growth,[88],0.863
same,normalized growth,[89],0.953
same,normalized growth,[90],1
same,normalized growth,[91],0.977
same,normalized growth,[92],0.969
same,normalized growth,[93],0.995
same,normalized growth,[94],1
